# Test results as given in PubChem BioAssay (NCATS).
# Where “and” joins values, the source holds several entries; their conditions need not be identical. Identical values can stand only once. Inconclusive results are not listed. The list shows a part of the results. Calls of active or inactive are those of the source. Unless noted, the call rests on the fitted dose curve; in most records, active means well fitted curve in the direction sought with a large enough effect; inconclusive means small, poorly fitted or top-dose-only effect, or another doubt; inactive means no such curve, though single readings can be large; an effect the other way counts as inactive or inconclusive.
# How the values were obtained:
# [1] = qHTS for Inhibitors of the vitamin D receptor (VDR): Hit Validation using a Texas Red Assay (AID 602201); conditions: VDR coregulator binding, Texas Red fluorescence polarization; agonist-bound VDR ligand-binding domain; further: potency means the concentration at half of the fitted maximal effect
# Outline: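 Fluorescence polarization with 1.5 uM VDR-LBD, LG19078 and 7 nM Texas Red (final). After 2 hours at ambient temperature, read at Ex 595 nm/Em 615 nm.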
# [2] = target: Tumor susceptibility gene 101 protein (Homo sapiens) (UniProt Q99816); assay: qHTS Assay for Iinhibitors of HIV-1 Budding by Blocking the Interaction of PTAP/TSG101: Hit Validation (AID 651600); conditions: PTAP peptide/TSG101 UEV interaction, biochemical assay; series mostly up to 57.5 µM; further: on the % scale 0 is the no-effect control and ±100 the full control effect; nearly all actives have a fitted effect of over 70% in size
# Tumor susceptibility gene 101 protein (Homo sapiens), sequence (Q99816 whole entry, looked up, the tested form may be a part): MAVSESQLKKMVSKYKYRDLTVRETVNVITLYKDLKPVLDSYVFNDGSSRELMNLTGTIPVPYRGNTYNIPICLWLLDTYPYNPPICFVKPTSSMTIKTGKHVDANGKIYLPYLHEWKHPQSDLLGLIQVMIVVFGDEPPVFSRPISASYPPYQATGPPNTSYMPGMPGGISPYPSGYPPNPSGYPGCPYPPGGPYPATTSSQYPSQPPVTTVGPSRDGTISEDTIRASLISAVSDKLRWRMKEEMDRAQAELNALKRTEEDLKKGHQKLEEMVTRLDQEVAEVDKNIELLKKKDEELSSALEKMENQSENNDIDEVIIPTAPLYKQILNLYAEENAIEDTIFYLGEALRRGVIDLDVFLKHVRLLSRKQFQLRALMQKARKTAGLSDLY
# Outline: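 Fluorescence polarization binding assay: Tsg101 binding domain (10 uM) mixed with compounds and FITC-labeled PTAP peptide (50 nM) in HEPES pH 7.5, 0.15 M NaCl, 0.01% Tween 20, EDTA, TCEP; 20 min at r.t.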
# [3] = target: Phosphoglycerate kinase, glycosomal (Trypanosoma brucei brucei) (UniProt P07378); assay: qHTS for inhibitors of Phosphogylcerate Kinase: Hit Validation Screen (AID 686980); conditions: TbPGK coupled GAPDH assay, Kinase-Glo luminescence; further: potency means the concentration at half of the fitted maximal effect; nearly all actives have a fitted effect of over 65% in size
# Phosphoglycerate kinase, glycosomal (Trypanosoma brucei brucei), sequence (P07378 whole entry, looked up): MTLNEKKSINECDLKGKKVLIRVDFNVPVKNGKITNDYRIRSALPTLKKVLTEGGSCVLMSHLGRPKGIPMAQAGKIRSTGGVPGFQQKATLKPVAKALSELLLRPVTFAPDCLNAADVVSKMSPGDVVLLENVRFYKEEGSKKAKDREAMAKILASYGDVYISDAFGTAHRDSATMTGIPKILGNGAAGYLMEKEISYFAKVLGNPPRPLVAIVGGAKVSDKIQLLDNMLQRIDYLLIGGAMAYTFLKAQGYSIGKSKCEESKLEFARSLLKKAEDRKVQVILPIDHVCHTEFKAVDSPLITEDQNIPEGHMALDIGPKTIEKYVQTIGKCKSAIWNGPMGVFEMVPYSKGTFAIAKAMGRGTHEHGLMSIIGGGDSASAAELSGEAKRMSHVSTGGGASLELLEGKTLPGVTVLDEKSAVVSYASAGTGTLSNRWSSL
# Outline: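 Luminescent ATP detection (Kinase-Glo Plus) follows a 60-minute room-temperature incubation, with wells lacking PGK as controls. Buffer: 100 mM TEA (pH 7.6), 5 mM MgCl2, 0.01% Tween-20. Coupling enzyme GAPDH (100 nM final) supplies unstable 1,3-BPG in-well.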
# [4] = target: DNA polymerase iota (Homo sapiens) (UniProt Q9UNA4); assay: qHTS for Inhibitors of Polymerase Iota: Confirmatory Assay for Cherry-picked Compounds (AID 720496); conditions: Pol iota primer extension, TAMRA/BHQ fluorescence; further: potency means the concentration at half of the fitted maximal effect
# Outline: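 Step 1: 10 nM Pol iota with compound, 15 min, room temperature. Step 2: 50 nM final quenched DNA substrate added. Step 3: fluorescence (ex 525, em 598 nm) read at 0 and after 10 min.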
# [5] = target: DNA polymerase kappa (Homo sapiens) (UniProt Q9UBT6); assay: qHTS for Inhibitors of Polymerase Kappa: Confirmatory Assay for Cherry-picked Compounds (AID 720501); conditions: purified Pol-kappa, fluorescent strand-displacement substrate; further: potency means the concentration at half of the fitted maximal effect
# DNA polymerase kappa (Homo sapiens), sequence (Q9UBT6 whole entry, looked up): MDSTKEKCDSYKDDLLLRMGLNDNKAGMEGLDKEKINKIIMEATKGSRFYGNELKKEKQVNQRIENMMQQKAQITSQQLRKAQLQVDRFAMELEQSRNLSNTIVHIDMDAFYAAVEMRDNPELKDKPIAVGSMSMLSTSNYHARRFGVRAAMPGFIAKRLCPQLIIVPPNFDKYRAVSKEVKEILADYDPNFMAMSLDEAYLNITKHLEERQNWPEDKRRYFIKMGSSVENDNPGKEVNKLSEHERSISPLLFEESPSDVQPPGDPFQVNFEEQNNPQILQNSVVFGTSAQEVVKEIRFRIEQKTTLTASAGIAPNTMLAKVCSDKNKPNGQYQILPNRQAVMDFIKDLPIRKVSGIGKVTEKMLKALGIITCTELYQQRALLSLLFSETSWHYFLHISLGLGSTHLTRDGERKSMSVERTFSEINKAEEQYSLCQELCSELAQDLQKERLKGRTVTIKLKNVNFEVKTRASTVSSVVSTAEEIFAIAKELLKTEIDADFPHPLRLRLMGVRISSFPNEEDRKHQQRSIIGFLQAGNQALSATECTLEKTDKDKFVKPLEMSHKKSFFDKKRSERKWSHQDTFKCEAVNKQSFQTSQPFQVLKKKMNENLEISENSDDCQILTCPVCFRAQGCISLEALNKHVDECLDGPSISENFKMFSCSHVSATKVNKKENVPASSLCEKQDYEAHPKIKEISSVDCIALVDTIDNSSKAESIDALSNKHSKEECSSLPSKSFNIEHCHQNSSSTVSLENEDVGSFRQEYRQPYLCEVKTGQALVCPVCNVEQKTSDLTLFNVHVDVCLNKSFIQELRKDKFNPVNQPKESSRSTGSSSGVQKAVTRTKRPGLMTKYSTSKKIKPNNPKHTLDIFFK
# Outline: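 10 nM human Pol-kappa was preincubated with compound 15 min at room temperature, then 50 nM (final) primer/template substrate with TAMRA-labeled reporter strand and BHQ-2-labeled template added. Fluorescence (Ex 525, Em 598 nm) read at 0 and 10 min.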
# [6] = target: DNA polymerase eta (Homo sapiens) (UniProt Q9Y253); assay: qHTS for Inhibitors of Polymerase Eta: Confirmatory Assay for Cherry-picked Compounds (AID 720502); conditions: Pol eta primer extension, TAMRA/BHQ fluorescence, 10 min; further: potency means the concentration at half of the fitted maximal effect
# Outline: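 Human Pol eta at 10 nM was preincubated with compound for 15 min at room temperature. Reaction was started with TAMRA/BHQ-2-labelled primer-template substrate (50 nM final), with fluorescence read at 0 and 10 min (ex 525, em 598 nm).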
# [7] = qHTS Assay for Identifying Gametocytocidal Compounds (AID 743244);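 further: on the % scale 0 is the no-effect control and ±100 the full control effect; actives lower the fluorescent signal which means gametocytes are killed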; conditions: P. falciparum 3D7 stage III-V gametocytes, alamarBlue, 72 h; max response: stronger effect = lower value
# Outline: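 Stage III-V P. falciparum 3D7 gametocytes, 20,000 per well, were exposed to compounds for 72 h at 37C, 5% CO2. AlamarBlue was then added for 24 h and viability was read as fluorescence at Ex 525/Em 598 nm.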
# [8] = target: N-terminal Xaa-Pro-Lys N-methyltransferase 1 (Homo sapiens) (UniProt Q9BV86); assay: Confirmatory qHTS for Inhibitors of N-terminal methyltransferase 1 (NTMT1): MTaseGlo Assay (AID 1645874); conditions: NTMT1 enzyme, MTase-Glo SAH luminescence; series mostly up to 100 µM; further: potency means the concentration at half of the fitted maximal effect; nearly all actives have a fitted effect of over 65% in size
# N-terminal Xaa-Pro-Lys N-methyltransferase 1 (Homo sapiens), sequence (Q9BV86 whole entry, looked up): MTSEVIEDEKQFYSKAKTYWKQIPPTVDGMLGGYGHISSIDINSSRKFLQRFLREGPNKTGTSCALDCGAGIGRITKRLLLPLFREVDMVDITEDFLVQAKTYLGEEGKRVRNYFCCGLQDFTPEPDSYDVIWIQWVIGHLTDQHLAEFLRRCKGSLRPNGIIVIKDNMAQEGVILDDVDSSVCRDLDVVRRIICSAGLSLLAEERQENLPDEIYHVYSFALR
# Outline: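 qHTS format: NTMT1 125 nM, SAM 100 uM, peptide SPKRIA 1 uM final; 15 min compound preincubation, 30 min reaction at room temperature. MTase-Glo luminescence.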
# [9] = target: Rap guanine nucleotide exchange factor 3 (Homo sapiens) (UniProt O95398); assay: Confirmatory qHTS for antagonist of cAMP-regulated guanine nucleotide exchange factor 3 (EPAC1) (AID 1645880); conditions: EPAC1 Rap1B-BODIPY-GDP exchange, fluorescence; series mostly up to 115 µM; further: potency means the concentration at half of the fitted maximal effect; nearly all actives have a fitted effect of over 55% in size
# Rap guanine nucleotide exchange factor 3 (Homo sapiens), sequence (O95398 whole entry, looked up): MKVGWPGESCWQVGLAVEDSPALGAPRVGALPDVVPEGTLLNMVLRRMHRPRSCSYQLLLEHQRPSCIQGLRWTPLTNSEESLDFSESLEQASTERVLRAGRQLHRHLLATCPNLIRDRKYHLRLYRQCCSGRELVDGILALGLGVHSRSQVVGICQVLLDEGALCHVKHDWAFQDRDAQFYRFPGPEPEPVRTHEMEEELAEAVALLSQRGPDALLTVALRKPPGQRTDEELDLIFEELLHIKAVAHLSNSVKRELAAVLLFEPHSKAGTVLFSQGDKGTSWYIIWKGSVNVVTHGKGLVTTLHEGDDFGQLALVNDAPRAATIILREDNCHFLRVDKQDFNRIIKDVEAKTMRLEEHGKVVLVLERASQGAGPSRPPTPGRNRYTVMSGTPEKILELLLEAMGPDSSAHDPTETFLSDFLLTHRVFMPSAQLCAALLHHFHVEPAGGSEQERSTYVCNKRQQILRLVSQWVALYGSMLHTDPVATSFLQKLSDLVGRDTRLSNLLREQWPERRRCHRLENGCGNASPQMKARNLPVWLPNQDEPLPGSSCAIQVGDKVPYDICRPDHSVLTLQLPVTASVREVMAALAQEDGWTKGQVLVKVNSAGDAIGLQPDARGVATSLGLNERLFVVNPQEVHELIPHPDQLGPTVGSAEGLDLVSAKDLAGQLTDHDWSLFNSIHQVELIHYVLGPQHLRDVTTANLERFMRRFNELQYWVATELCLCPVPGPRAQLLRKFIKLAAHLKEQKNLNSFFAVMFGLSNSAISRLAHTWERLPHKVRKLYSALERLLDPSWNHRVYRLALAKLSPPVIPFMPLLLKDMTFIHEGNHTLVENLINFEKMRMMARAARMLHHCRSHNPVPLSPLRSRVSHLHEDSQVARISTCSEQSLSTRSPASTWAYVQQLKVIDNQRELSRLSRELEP
# Outline: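 Nucleotide exchange uses 100 nM EPAC1, 250 nM RAP1B-BODIPY-GDP and 50 uM GDP, with compounds in a concentration-titration series. After 5 min at room temperature, fluorescence (480 nm ex/540 nm em) is read every 5 min for 30 min. Data are normalized to control ATA and DMSO.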
# [10] = target: Rap guanine nucleotide exchange factor 3 (Homo sapiens) (UniProt O95398); assay: Confirmatory qHTS for agonist of cAMP-regulated guanine nucleotide exchange factor 3 (EPAC1) (AID 1645881); conditions: EPAC1 Rap1B BODIPY-GDP exchange fluorescence; series mostly up to 154 µM;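 further: EPAC1 catalysed release of BODIPY-GDP from Rap1B seen as fluorescence loss; 100% = effect of cAMP agonist control; nearly all actives have a fitted effect of over 75% in size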
# [11] = target: Rap guanine nucleotide exchange factor 4 (Homo sapiens) (UniProt Q8WZA2); assay: Confirmatory qHTS for agonist of cAMP-regulated guanine nucleotide exchange factor 4 (EPAC2) (AID 1645884); conditions: EPAC2 GEF activity, Rap1B-BODIPY-GDP fluorescence; series mostly up to 154 µM;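 further: nucleotide exchange releases bodipy-GDP from Rap1 and this lowers its fluorescence; on the % scale 0 is the no-effect control and ±100 the full control effect; nearly all actives have a fitted effect of over 65% in size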
# Rap guanine nucleotide exchange factor 4 (Homo sapiens), sequence (Q8WZA2 whole entry, looked up): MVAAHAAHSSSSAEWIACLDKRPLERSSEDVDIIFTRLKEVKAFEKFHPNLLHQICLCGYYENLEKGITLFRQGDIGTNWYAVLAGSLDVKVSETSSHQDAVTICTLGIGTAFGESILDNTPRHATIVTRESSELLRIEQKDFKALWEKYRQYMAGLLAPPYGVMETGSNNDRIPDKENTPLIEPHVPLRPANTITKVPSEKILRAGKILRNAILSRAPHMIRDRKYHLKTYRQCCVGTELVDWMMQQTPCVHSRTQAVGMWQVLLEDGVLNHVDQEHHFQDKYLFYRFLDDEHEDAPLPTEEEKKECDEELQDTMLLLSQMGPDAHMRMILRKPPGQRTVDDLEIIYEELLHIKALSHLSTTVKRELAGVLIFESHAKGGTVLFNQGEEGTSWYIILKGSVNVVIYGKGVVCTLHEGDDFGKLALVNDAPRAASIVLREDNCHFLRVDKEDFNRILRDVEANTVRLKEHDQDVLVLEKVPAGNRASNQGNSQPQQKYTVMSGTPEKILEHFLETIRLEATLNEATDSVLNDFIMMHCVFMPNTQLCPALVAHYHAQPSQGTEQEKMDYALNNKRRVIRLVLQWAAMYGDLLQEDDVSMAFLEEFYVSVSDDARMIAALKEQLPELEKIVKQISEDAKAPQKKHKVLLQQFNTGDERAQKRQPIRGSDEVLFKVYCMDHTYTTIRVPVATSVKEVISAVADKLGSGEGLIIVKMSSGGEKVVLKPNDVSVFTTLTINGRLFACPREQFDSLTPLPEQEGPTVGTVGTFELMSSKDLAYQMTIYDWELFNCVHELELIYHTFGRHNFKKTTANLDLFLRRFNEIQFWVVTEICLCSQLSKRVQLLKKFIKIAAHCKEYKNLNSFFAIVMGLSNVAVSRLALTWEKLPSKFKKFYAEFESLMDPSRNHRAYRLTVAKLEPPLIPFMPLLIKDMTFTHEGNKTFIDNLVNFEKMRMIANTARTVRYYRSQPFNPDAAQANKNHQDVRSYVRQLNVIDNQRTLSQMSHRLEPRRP
# [12] = target: Rap guanine nucleotide exchange factor 4 (Homo sapiens) (UniProt Q8WZA2); assay: Confirmatory qHTS for antagonist of cAMP-regulated guanine nucleotide exchange factor 4 (EPAC2) (AID 1645885); conditions: EPAC2 Rap1B-BODIPY-GDP exchange fluorescence, biochemical; series mostly up to 12.7 µM; further: on the % scale 0 is the no-effect control and ±100 the full control effect; nearly all actives have a fitted effect of over 25% in size
# [13] = target: Rap guanine nucleotide exchange factor 3 (Homo sapiens) (UniProt O95398); assay: Counterscreen qHTS for antagonist of cAMP-regulated guanine nucleotide exchange factor 3 (EPAC1) (AID 1645888); conditions: Rap1B-BODIPY-GDP nucleotide exchange, fluorescence; series mostly up to 154 µM;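 further: fluorescence loss as bound BODIPY-GDP is released from Rap1B; % of control where 0% means no effect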
# Outline: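 Rap1B–BODIPY-GDP (250 nM) with 50 uM GDP; compounds pin-transferred to 9.74 nM–152 uM final (activator) or from 7.32 nM upwards (inhibitor). Fluorescence Ex/Em 480/540 nm read at 5 and 30 min, then after adding cAMP or buffer, at room temperature.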
# [14] = Primary qHTS for inhibitors of nuclear receptor binding SET domain protein 2 (NSD2) in an isogenic RCH-ACV NSD2 p.E1099K mutant (9B) (AID 1645876); conditions: RCH-ACV NSD2 E1099K (9B) viability, CellTiter-Glo, 72 h; series mostly up to 44.9 µM; further: potency means the concentration at half of the fitted maximal effect; nearly all actives have a fitted effect of over 70% in size
# [15] = Primary qHTS for inhibitors of nuclear receptor binding SET domain protein 2 (NSD2) in an RCH-ACV wild type WT cells (2C) (AID 1645877); conditions: RCH-ACV (leukaemia line) NSD2 WT (2C) viability, CellTiter-Glo, 72 h; series mostly up to 44.9 µM; further: potency means the concentration at half of the fitted maximal effect; nearly all actives have a fitted effect of over 70% in size
# [16] = target: Catechol O-methyltransferase (Homo sapiens) (UniProt P21964); assay: Confirmatory Screen for Target Class Profiling of Small Molecule Inhibitors of Methyltransferases (AID 1745852; calls by dose curve; further: potency means the concentration at half of the fitted maximal effect); conditions: MTase-Glo luminescence, SAH detection, recombinant enzyme; measured here: COMT max response; stronger effect = lower value
# Catechol O-methyltransferase (Homo sapiens), sequence (P21964 whole entry, looked up): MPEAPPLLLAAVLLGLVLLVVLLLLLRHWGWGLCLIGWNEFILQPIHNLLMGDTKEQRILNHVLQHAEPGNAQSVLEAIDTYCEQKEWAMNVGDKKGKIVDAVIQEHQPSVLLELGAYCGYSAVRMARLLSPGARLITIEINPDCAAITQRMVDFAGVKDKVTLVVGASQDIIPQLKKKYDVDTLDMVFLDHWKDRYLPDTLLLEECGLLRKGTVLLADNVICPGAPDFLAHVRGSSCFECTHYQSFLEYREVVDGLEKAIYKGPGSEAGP
# [17] = target: Guanidinoacetate N-methyltransferase (Homo sapiens) (UniProt Q14353); assay: as above; conditions: MTase-Glo luminescence, SAH detection, recombinant enzyme; activity change, negative = inhibition: at 57.3 µM (top of the series) unless noted
# [18] = target: Nicotinamide N-methyltransferase (Homo sapiens) (UniProt P40261); assay: as above; conditions: MTase-Glo luminescence, SAH detection, recombinant enzyme; measured here: NNMT max response; stronger effect = lower value
# [19] = target: Phenylethanolamine N-methyltransferase (Homo sapiens) (UniProt P11086); assay: as above; conditions: MTase-Glo luminescence, SAH detection, recombinant enzyme; measured here: PNMT max response; stronger effect = lower value
# Phenylethanolamine N-methyltransferase (Homo sapiens), sequence (P11086 whole entry, looked up): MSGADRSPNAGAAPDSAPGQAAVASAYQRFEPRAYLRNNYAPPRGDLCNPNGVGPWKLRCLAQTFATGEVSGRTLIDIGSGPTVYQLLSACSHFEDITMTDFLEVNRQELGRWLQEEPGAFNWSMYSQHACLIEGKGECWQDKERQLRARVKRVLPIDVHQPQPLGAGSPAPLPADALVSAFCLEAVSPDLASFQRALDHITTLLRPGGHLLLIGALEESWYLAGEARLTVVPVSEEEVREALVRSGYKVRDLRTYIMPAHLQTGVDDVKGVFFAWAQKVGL
# [20] = target: Cytochrome P450 2C9 (Homo sapiens) (UniProt P11712); assay: Cytochrome P450 family 2 subfamily C member 9 (CYP2C9) small molecule antagonists: luciferase biochemical (cell-free) qHTS assay (AID 1645842; active means well fitted curve in the direction sought with a large enough effect in the repeat runs; an effect the other way counts as inactive or inconclusive; further: nearly all actives have a fitted effect of over 55% in size; further: potency means the concentration at half of the fitted maximal effect; on activity change, negative = inhibition: on the % scale 0 is the no-effect control and ±100 the full control effect); conditions: P450-Glo CYP2C9 enzyme assay, luciferin luminescence; series mostly up to 57.4 µM
# Cytochrome P450 2C9 (Homo sapiens), sequence (P11712 whole entry, looked up): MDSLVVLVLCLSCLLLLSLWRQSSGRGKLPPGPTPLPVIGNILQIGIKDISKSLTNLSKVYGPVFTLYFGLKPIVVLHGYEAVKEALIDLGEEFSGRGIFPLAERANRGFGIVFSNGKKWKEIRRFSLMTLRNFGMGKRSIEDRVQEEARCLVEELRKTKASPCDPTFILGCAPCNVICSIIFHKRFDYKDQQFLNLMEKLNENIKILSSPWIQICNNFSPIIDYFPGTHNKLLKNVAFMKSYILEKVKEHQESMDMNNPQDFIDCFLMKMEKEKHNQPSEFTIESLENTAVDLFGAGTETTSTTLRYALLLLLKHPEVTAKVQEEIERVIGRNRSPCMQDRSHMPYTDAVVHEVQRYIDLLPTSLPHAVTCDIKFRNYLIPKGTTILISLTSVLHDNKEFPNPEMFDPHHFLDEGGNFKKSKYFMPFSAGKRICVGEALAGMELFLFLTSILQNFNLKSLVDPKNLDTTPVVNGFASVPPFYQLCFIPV
# Outline: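 Luminescence, after 20 min with luciferin detection reagent, reflected CYP2C9 turnover during a 1 h NADPH-driven reaction at 37C. Enzyme-substrate mix contained 0.4% bovine serum albumin and was preincubated with compound 10 min at room temperature.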
smiles,measurement,setting,value
Cc1ccnc(NC(c2cc(C)ccc2O)c2ccc3cccnc3c2O)c1 (stereo not drawn),Potency,[1],28.2 µM (active)
COc1ccc(OC)c(/C=C(\C#N)c2nc3ccccc3c(=O)[nH]2)c1,Potency,[2],inactive
C=CC1=C(C(=O)O)N2C(=O)[C@@H](NC(=O)/C(=N\OCC(=O)O)c3csc(N)n3)[C@H]2SC1,Potency,[3],4.11 µM (active)
same,Potency,[4],7.52 µM (active)
same,Potency,[5],4.74 µM (active)
same,Potency,[6],19 µM (active)
CC[C@H]1OC(=O)[C@H](C)[C@@H](O[C@H]2C[C@@](C)(OC)[C@@H](O)[C@H](C)O2)[C@H](C)[C@@H](O[C@@H]2O[C@H](C)C[C@H](N(C)C)[C@H]2O)[C@](C)(OC)C[C@@H](C)C(=O)[C@H](C)[C@@H](O)[C@]1(C)O,max response,[7],-5.34% (inactive)
O=C(CSc1nc(-c2ccc(F)cc2)nc2c1Cc1ccccc1O2)Nc1cccc(C(=O)O)c1,Potency,[8],6.02 µM (active)
same,Potency,[9],6.01 µM (active) and 151 nM (active)
same,Potency,[10],inactive
same,Potency,[11],inactive
same,Potency,[12],inactive
same,Potency,[13],inactive
Nc1nc(Nc2ccc3c(c2)CC[C@@H](N2CCCC2)CC3)nn1-c1cc2c(nn1)-c1ccccc1CCC2,Potency,[14],2.63 µM (active)
same,Potency,[15],3.32 µM (active)
same,activity,[16],-19.2%
same,Potency,[17],24.1 µM (active)
same,activity,[18],-19.6%
same,activity,[19],-24%
Cc1cc(Cl)ccc1NC(=O)Cn1nc(C)c2c(C)n(-c3ccccc3)nc2c1=O,Potency,[9],84.9 µM (active)
same,Potency,[10],inactive
same,Potency,[11],inactive
same,Potency,[12],inactive
same,Potency,[13],inactive
CC1(C#N)CCN(c2c(C(=O)N3CCC(C(=O)C4CC4)CC3)cnc3cc(F)c(F)cc23)CC1,Potency,[20],9.52 µM (active)
Cc1ccc(-n2c(SCc3ccccc3F)nc3[nH]ncc3c2=O)cc1C,Potency,[20],13.5 µM (active)
Cc1ccc(C2=CC(c3ccccc3C)n3c(nc4ccccc43)N2)cc1 (stereo not drawn),Potency,[20],3.38 µM (active)
Cc1oc(-c2ccccc2F)nc1Cn1c(SCc2ccccc2F)nc2ccncc21,Potency,[20],9.52 µM (active)
C=C1CC[C@H](O)C/C1=C\C=C1/CCCC2(C)C1CCC2C(C)CCCC(C)C (stereo partly drawn),Potency,[20],23.9 µM (active)
CCOC(=O)C1=C(O)c2ccccc2S(=O)(=O)N1C,Potency,[20],inactive
Cc1ccnc(NC(c2ccccc2F)c2ccc3cccnc3c2O)c1 (stereo not drawn),Potency,[20],23.9 µM (active)
O=c1[nH]c2ccc(S(=O)(=O)Nc3cc(Cl)ccc3O)cc2o1,Potency,[20],9.52 µM (active)
CC(C)(C)NC(=O)[C@@H]1C[C@@H]2CCCC[C@@H]2CN1CC(O)[C@H](Cc1ccccc1)NC(=O)[C@@H](CC(N)=O)NC(=O)c1ccc2ccccc2n1 (stereo partly drawn),Potency,[20],12 µM (active)
